# Reference: PubChem BioAssay AID1985 (Southern Research Specialized Biocontainment Screening …, 2009)
# The whole screen tested about 2,300 compounds, of which about 1,000 (43%) were called active. The set was probably picked from earlier hits. This is one part of the list. Potency and affinity values are given separately. A number with no mark means an inactive call. The rule behind the calls is not given here.
# Assay: PhoP regulon inhibitor project modified counter assay, GFP fluorescence readout, dose response (AID 1985)
# Conditions: S. Typhi, 4 h; series mostly up to 150 µM; inhibition: at the top concentration
row,SMILES,inhibition
1,N=c1c(C(=O)NCC2CCCO2)cc2c(=O)n3ccccc3nc2n1Cc1ccc(Cl)cc1 (stereo not drawn),9.7%
2,CCOc1ccc(NC(=O)CN(C)S(=O)(=O)c2cccs2)cc1,15.2%
3,Cc1ncc(CC(=O)n2cc(C(=O)c3cc(F)ccc3O)cn2)s1,38.7%
4,CN(C)C(=O)CC12CC3CC(C1)CC(CC(=O)N(C)C)(C3)C2,-17.9%
5,Nc1cc2c3c(cccc3c1)C(=O)N(CCN1CCCC1)C2=O,35%
6,CC[C@H](C)[C@@H](CN[C@H](C)CNC)NCCC(c1ccccc1)c1ccccc1,26.2%
7,O=C(Cn1c(=O)oc2ccccc21)N1CCN(c2ccc(N3CCOCC3)nn2)CC1,0.93%
8,CCn1c(O)c(N=NC(=O)CNC(=O)/C=C/c2ccco2)c2ccccc21,1.49%
9,Cc1c(CCN)ccc2c1[nH]c1ccccc12,26.4%
10,Cc1c(C=O)c2ccccn2c1C(=O)c1ccccc1,21.6%
11,O=C(N/N=C/c1c(Cl)nc2ccccn2c1=O)c1cccnc1,-34.3%
12,Oc1ccc(-c2nc3ncccn3c2Nc2ccc3c(c2)OCCO3)cc1,15.1%
13,CC(C)CC(c1nnnn1Cc1ccco1)N1CCN(c2cccc(Cl)c2)CC1 (stereo not drawn),17.4%
14,COc1cccc(C2=NO[C@@H]3C(=O)N(Cc4ccccc4)C(=O)[C@H]23)c1OC,6.49%
15,CCOC(=O)/C=C1/N(C)c2ccccc2C1(C)C,-30.2%
16,Cc1ccc(N/N=C/c2ccncc2)cc1,-6.54%
17,Cc1cc(N/N=C/c2ccc(F)cc2)nc(NCc2ccccc2)n1,17.8%
18,CC(Oc1ccc(/C=N/NC(=O)Cc2cccc3ccccc23)cc1)C(=O)O (stereo not drawn),0.72%
19,COc1ccc(/C=N/NC2=NCCCCC2)c(OC)c1,20.2%
20,COc1ccc(/C=N/Nc2cc(C)nc3ccccc23)cc1,-40.8%
21,CCOC(=O)c1c(C)sc2c1N(C(C)=O)c1cc(Cl)ccc1S2,-3.33%
22,CCCC1(c2ccccc2)NC(=O)N(CC(=O)Nc2ccccc2C(F)(F)F)C1=O (stereo not drawn),27.4%
23,O=C1C2C3C=CC(CC3)C2C(=O)N1/N=C/c1ccc(O)cc1 (stereo not drawn),-1.35%
24,Cn1c(-c2ccc(CN3CCCCC3)o2)nc2ccccc21,-0.13%
25,CCN(CC)S(=O)(=O)c1ccc(/C(O)=C(\C#N)c2nc3ccccc3n2C)cc1,-25.9%

row,SMILES,inhibition
1,COc1ccc(CNc2nc3ccccc3n2C)c(O)c1,16.9%
2,CCN(CC)CCn1c(NCc2cc(OC)ccc2OC)nc2ccccc21,-0.33%
3,CC1(C)N=C(N)NC(Nc2cccc(Br)c2)=N1,-11.3%
4,Cc1cccc(NS(=O)(=O)c2ccc3c(c2)OCCO3)c1,1.22%
5,CCN(CC)CC#CC(C)OCOCC#CCOC (stereo not drawn),-5.3%
6,CNc1ccc(SC#N)cc1,30.1%
7,O=C(CCn1cccc1)Nc1ccc(OC(F)(F)F)cc1,-1.93%
8,NC1=NC2(CCCCC2)n2c(nc3ccccc32)N1,-8.01%
9,COc1ccc(NC2=Nc3ccccc3CC2)cc1,11.2%
10,Cc1ccc(C(=O)NCC(=O)NCCc2ccc(S(N)(=O)=O)cc2)s1,10.8%
11,CCN1C(=O)N/C(=C/c2cc(C)n(Cc3ccccc3)c2C)C1=O,30.9%
12,N=c1ccccn1CC(O)COc1ccccc1 (stereo not drawn),-17.7%
13,Cc1c(Cl)cccc1NC(=O)C1CCN(S(C)(=O)=O)CC1,-19.9%
14,Cc1ccc(N(C(=O)c2sc(C)nc2C)C(C(=O)NCc2ccco2)c2ccccc2)cc1 (stereo not drawn),-2.74%
15,Fc1cccc(Cl)c1CSc1ccc(-c2ccco2)nn1,-8.68%
16,Cc1cccc(OCC(=O)Nc2nonc2NC(=O)COc2cccc(C)c2)c1,18.1%
17,CC(=O)Nc1ccc(NC(=O)CSc2ccc(-c3ccco3)nn2)cc1,-9.15%
18,COc1ccccc1NC(=O)Cn1c(=O)n(CCc2c[nH]c3ccccc23)c(=O)c2cccnc21,2.09%
19,Cc1ccc(C)c(NC(=O)CSc2nnc([C@@H](N)Cc3c[nH]c4ccccc34)o2)c1,22.6%
20,CC(C)CC(=O)N1CCN(C(=O)CCC2CCCC2)CC1,1.22%
21,CC(C)c1ccc(C2C(C#N)=C(N)Oc3c2oc(CO)cc3=O)cc1 (stereo not drawn),32.6%
22,CNS(=O)(=O)c1cc(OC)ccc1OC,-17.8%
23,C#CC[N+]1(CC#Cc2ccc(C#CC[N+]3(CC#C)CCOCC3)cc2)CCOCC1,36%
24,Nc1c(-c2ccccc2)sc2ccc3ccccc3[n+]12,-6.95%
25,CCc1ccc(Nc2n[n+](-c3ccccc3)c(-c3c(Cl)cccc3Cl)s2)cc1,22.9%

row,SMILES,inhibition
1,COC(=O)CC1C(=O)NCCN1C(=O)CSc1nc2ccc([N+](=O)[O-])cc2s1 (stereo not drawn),-5.58%
2,O=C(O)COc1ccc(/C=C/c2nc3ccc([N+](=O)[O-])cc3s2)cc1,24.7%
3,C(=N\Nc1nc2ccccc2[nH]1)/c1ccc2ncccc2c1,22.9%
4,Cc1cccc(NC(=O)c2ccccc2Br)n1,7.12%
5,O=C(N/N=C/c1cccnc1)c1ccc([N+](=O)[O-])cc1Cl,20.2%
6,Cc1cc(=O)n2nc(N3CCCC(C(=O)NC4CCCCC4C)C3)sc2n1 (stereo not drawn),-11%
7,COC(=O)c1ccc(Cn2cnc3ccccc3c2=O)cc1,-24.3%
8,CCCCn1c(NS(=O)(=O)c2ccc(C)cc2)c(S(=O)(=O)c2ccccc2)c2nc3ccccc3nc21,16.6%
9,CCCCn1c(NCc2ccccc2NS(=O)(=O)c2ccc(C)cc2)nc2ccccc21,0.61%
10,N#CCCn1c2ccccc2c2nc3ccccc3nc21,-14.3%
11,O=S(=O)(Nc1c(S(=O)(=O)c2ccccc2)c2nc3ccccc3nc2n1C1CCCCC1)c1ccccc1,10.3%
12,CCOC(=O)CSc1nc(-c2ccccc2)nc2ccccc12,-13.8%
13,Cc1cccc(S(=O)(=O)c2c(N)n(/N=C/c3ccccc3)c3nc4ccccc4nc23)c1,-12%
14,CCC(=O)N(Cc1cc2cc(OC)ccc2[nH]c1=O)c1ccc(C)cc1C,-1.85%
15,O=C(CCS(=O)(=O)c1ccccc1)Nc1ccc2c(c1)C(=O)NC2=O,-8.55%
16,Cc1ccc2nsnc2c1S(=O)(=O)NCc1ccc2c(c1)OCO2,-19.2%
17,c1cncc(CSc2ccc(-c3cccs3)nn2)c1,21.3%
18,c1ccc2c(c1)CCN(c1nc3ccccc3n3cnnc13)C2,-0.2%
19,COc1ccc2c(c1OC)C(=O)N(c1ccc(C)cc1)C2=O,-3.73%
20,Cc1cc(C(F)F)n2nc(C(=O)Nc3cc(C)on3)nc2n1,-28.2%
21,Cc1[nH]nc2c1C(C1CC=CCC1)C(C#N)=C(N)O2 (stereo not drawn),-24.6%
22,CC1(C)CC(=O)C2=C(C1)N(c1ccc(F)cc1)C(=O)CC2c1ccsc1 (stereo not drawn),-3.27%
23,COc1ccc(-n2c3c(cc(C(=O)Nc4cccc(C)n4)c2=O)C(=O)CC(C)(C)C3)cc1,8.22%
